# Laboratory results from PubChem BioAssay (NCI).
# Compounds without any hit were thinned out: in the full panel of roughly 83,000, 20% have a hit.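 Method: cells in 96-well plates; compound added at one concentration; 48 h incubation; percent growth measured; values under 10 scored active.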 Values without a mark were called inactive. Activity calls are given as the source filed them.
# Tested on: MDA-MB-468 breast
# Assay: NCI-60 one-dose screen, 48 h (100 = growth as untreated, 0 = no growth, -100 = all killed)
# Conditions: 10 µM unless noted
row,Structure (SMILES),growth
1,COc1cc(C2CC(=O)c3ccccc3N2)cc(OC)c1OC (stereo not given),90.5%
2,CCN(CC)CCOC(=O)c1ccc(NC(=O)Nc2cccc(Cl)c2)cc1,103%
3,CCOC(=O)C1=C(C(=O)OCC)N(c2cc(OC)c(OC)c(OC)c2)C(N)=C(C#N)C1c1cc(=O)[nH]c2ccccc12 (stereo not given),92%
4,CC(C)(C)NC/C(=C\c1ccccc1)C(=O)c1ccccc1,-50.5% (active)
5,O=C1OC[C@H]2[C@H](c3ccc(O)c(O)c3)c3cc(O)c(O)cc3C[C@H]12,93.3%
6,COc1ccc(/C(C#N)=C/c2nc3c(N4CCOCC4)nc(Cl)nc3n2C)cc1OC,-20.9% (active)
7,COc1cc2c(O)n(CCCn3ccnc3)c3c4cnc5cccc(c(=O)c3c2cc1OC)c54,4.34% (active)
8,Nc1c(C(=O)Nc2cccc3cnccc23)sc2nc3c(cc12)CN(Cc1ccccc1)CC3,94.8%
9,[2H]c1nc(Nc2ncc(F)c(-c3cc(F)c4nc(C)n(C(C)C)c4c3)n2)c([2H])c([2H])c1CN1CCN(C([2H])([2H])C([2H])([2H])[2H])CC1,103%
10,CC1=CSC2=NCCN12,118%
11,CCN(CC)c1ccc(N=Nc2cc(Cl)ccc2Cl)c(NC(=O)CCC(=O)O)c1,107%
12,CCC(=O)Oc1cc(/C=C/C(=O)O[C@H]2C[C@H]3CN4CCc5c([nH]c6cc(OC)ccc56)[C@@H]4C[C@@H]3[C@@H](C(=O)OC)[C@@H]2OC)ccc1OC,71.3%
13,CCOC(=O)c1ccc(-c2ccc3cc(OC)ccc3c2)nc1C,119%
14,CCCNC(=O)Oc1ccc(/C(=C(/C)Cc2ccc(OC)cc2)c2ccc(OCCN3CCCC3)cc2)cc1,69%
15,COc1c(C2CC(=O)Nc3c2c(C)nn3-c2nc3ccccc3[nH]2)cc2c(c1OC)OCO2 (stereo not given),29.6%
16,O=C(O)c1ccccc1C(=O)Nc1ccc(Cl)cc1,120%
17,CC(=O)c1nn(-c2ccccc2)/c(=N/N=Cc2cn(-c3ccccc3)nc2-c2cc3ccccc3oc2=O)s1,103%
18,NNc1cccc(/C=C/c2ccccc2)cc1=O,38.3%
19,O=C(/C=C/C=C/c1ccc2c(c1)OCO2)N/N=C\c1ccc(O)cc1O,-2.83% (active)
20,Clc1ccc(C2=NN[C@H](c3cn(-c4ccccc4)nc3-c3ccccc3)C2)cc1,57.1%

row,Structure (SMILES),growth
1,COc1cc(NC(=O)c2cc(O)c(C/C=C(\C)CCC=C(C)C)c(O)c2)cc2c1O[C@]1(C)CC[C@@H](O)C(C)(C)[C@H]1C2,21.9%
2,C/C(=N\O)[C@@H]1CC[C@]2(CO)CC[C@]3(C)[C@H](CC[C@@H]4[C@@]5(C)CCCNC(C)(C)[C@@H]5CC[C@]43C)[C@@H]12,74.6%
3,Cc1cc(C)c2c(-c3nnc(N)s3)cc(=O)oc2c1,104%
4,Cc1ccc(-c2nc(C#N)c(S(=O)(=O)N(C)CCO)o2)cc1,46.1%
5,CS(=O)(=O)c1ccc(C(=O)N/N=C/c2ccccc2Cl)cc1,96.1%
6,N=C(N)c1ccc(-c2ccc(-c3ccc(Cl)cc3)s2)s1,-71.2% (active)
7,COc1c(-c2c3sc(=O)[nH]c3nc3c2c(=O)[nH]n3C(C)C)cc2c(c1OC)OCO2,102%
8,Cc1ccc(NC(=O)Nc2nc3ccccc3s2)cc1NC(=O)Nc1nc2ccccc2s1,96%
9,Cc1cc2c3ccc(C)[n+](C)c3ccc2n1C,19.1%
10,Fc1cc(-c2ncc(-c3cc(F)c(F)c(F)c3)c(NC3CCCCCC3)n2)cc(F)c1F,99%
11,O=C1CCCC1[n+]1ccccc1 (stereo not given),120%
12,CC(=C(c1ccc(OCCN2CCCC2)cc1)c1ccc(OCCN2CCCC2)cc1)c1ccc(Cl)cc1,-85.3% (active)
13,Clc1cc(Cl)cc(-c2cnc3nonc3n2)c1,82%
14,Cc1ccncc1C(N)=O,93.8%
15,CCOC(=O)CC1CSC(Nc2ccccc2)=N1 (stereo not given),106%
16,O=C1C2=C(C(=O)c3c(O)ccc(O)c31)N(c1cccnc1)Cc1ccccc1O2,-6.39% (active)
17,O=C(CN1CCN(c2cc(=O)[nH]c3ccc(F)cc23)CC1)Nc1ccc(Cl)cc1,58.2%
18,O=C(c1cc2ccccc2o1)c1nn(-c2ccccc2)/c(=N/N=Cc2cn(-c3ccccc3)nc2-c2cc3ccccc3oc2=O)s1,105%
19,O=C(Cn1nnc2ccccc21)Nc1ccc(-c2nc3ccccc3s2)cc1,-23.8% (active)
20,C=C(C)[C@@H]1CC[C@]2(C)[C@H](CC=C3[C@@H]4CC(C)(C)CC[C@]4(C(N)=O)CC[C@]32C)[C@@]1(C)CCC#N,15.1%
